Results: PubChem BioAssay (EPA / NIEHS)
Results filed as inconclusive are left out. Activity calls are given as the source filed them. How the source made its calls: active means hit-call score of the fitted dose curve at least 0.9, where 1 is the maximum; inconclusive means response in the unintended direction; inactive means score below 0.9.

These molecules were tested against human Vascular Endothelial Growth Factor Receptor 2 (VEGFR2), KDR (gene 3791) (UniProt P35968) (assay: NVS_ENZ_hVEGFR2: NovaScreen (NVS) Enzymatic Assay for human Vascular Endothelial Growth Factor Receptor 2 (VEGFR2) (AID 2283230)).
human Vascular Endothelial Growth Factor Receptor 2 (VEGFR2), KDR (gene 3791), sequence (P35968 whole entry, looked up): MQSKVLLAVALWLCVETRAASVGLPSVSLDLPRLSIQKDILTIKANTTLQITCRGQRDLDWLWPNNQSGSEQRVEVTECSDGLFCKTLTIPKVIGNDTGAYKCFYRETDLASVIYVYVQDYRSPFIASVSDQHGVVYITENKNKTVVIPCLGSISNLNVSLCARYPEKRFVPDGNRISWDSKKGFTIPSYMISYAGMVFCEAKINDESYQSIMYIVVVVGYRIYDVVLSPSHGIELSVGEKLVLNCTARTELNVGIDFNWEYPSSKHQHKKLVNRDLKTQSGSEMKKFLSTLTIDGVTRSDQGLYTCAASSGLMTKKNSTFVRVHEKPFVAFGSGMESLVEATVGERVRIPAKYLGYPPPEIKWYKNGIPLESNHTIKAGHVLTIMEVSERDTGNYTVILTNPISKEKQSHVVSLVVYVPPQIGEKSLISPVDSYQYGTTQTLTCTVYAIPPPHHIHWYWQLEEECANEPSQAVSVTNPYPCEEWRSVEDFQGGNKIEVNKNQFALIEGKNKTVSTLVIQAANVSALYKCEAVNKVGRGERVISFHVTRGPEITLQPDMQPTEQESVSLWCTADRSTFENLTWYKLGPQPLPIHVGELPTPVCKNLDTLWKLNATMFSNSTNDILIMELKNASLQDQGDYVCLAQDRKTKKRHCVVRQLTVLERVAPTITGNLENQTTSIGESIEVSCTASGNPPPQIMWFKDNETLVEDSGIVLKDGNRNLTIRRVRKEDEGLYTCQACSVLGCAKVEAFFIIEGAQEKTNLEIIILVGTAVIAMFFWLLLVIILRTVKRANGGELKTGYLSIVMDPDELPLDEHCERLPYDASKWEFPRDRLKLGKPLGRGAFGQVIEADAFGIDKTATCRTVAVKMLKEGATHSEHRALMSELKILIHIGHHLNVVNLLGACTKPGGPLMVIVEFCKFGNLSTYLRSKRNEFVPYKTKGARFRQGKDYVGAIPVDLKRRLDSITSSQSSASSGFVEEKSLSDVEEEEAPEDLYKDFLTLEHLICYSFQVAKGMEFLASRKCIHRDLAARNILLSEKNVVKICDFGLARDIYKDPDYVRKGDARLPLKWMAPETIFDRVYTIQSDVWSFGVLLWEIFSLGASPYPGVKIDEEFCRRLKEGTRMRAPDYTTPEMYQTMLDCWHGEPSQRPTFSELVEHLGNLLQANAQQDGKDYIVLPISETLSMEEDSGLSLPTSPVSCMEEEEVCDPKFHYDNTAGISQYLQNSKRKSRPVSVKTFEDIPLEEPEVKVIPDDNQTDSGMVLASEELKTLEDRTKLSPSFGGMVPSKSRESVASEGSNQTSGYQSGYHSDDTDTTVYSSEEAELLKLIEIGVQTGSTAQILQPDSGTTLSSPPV
How it was run: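 Cell-free recombinant VEGFR2 kinase, fluorescent substrate with electrophoretic mobility-shift separation; read 1 h after dosing. Screened at 25 uM in duplicate, hits to concentration-response up to 50 uM; loss-of-signal versus DMSO.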

| SMILES | AC50 | outcome |
| --- | --- | --- |
| COc1cc(-c2nc(NC(=O)c3cc4cc(C)cc(C)c4n3CC(=O)O)sc2CCC2CCCCC2)c(OC)cc1Cl | 7.16 µM (active) |  |
| Cc1oc(-c2ccccc2)nc1CCOc1cccc2c1ccn2CCC(=O)O |  | inactive |
| O=C(OCCCCCOC(=O)c1ccccc1)c1ccccc1 |  | inactive |
| CC1=C(/C=C/C(C)=C/C=C/C(C)=C/CO)C(C)(C)CCC1 |  | inactive |
| NCCO |  | inactive |
